According to PubChem BioAssay (Tox21):
Results filed as inconclusive are left out. The source made the active and inactive calls. Unless noted, calls follow the shape of the full dose curve.

What was measured:
[1] = Nuclear factor erythroid 2-related factor 2/antioxidant responsive element (Nrf2/ARE) small molecule agonists: qHTS cell viability counter screen in human keratinocytes (AID 1919968; active = well fitted curve in the direction sought with a large enough effect in the repeat runs; an effect the other way counts as inactive or inconclusive; also: nearly all actives have a fitted effect of over 55% in size)
Outline: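 Seed 1,500 KeratinoSens cells per well, then incubate 5 h at 37 C/5% CO2. Add compounds in DMSO and incubate 23 h. Add CellTiter-Fluor, wait 1 h and read fluorescence.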

[2] = Nuclear factor erythroid 2-related factor 2/antioxidant responsive element (Nrf2/ARE) small molecule agonists: luciferase reporter gene qHTS assay in human keratinocytes (AID 1919969); also: nearly all actives have a fitted effect of over 35% in size
[3] = target: Gonadotropin-releasing hormone receptor (Homo sapiens) (UniProt P30968); test: Human gonadotropin-releasing hormone receptor (GnRHR) small molecule agonists, calcium flux assay in GnRHR-HEK293 cells (AID 1920063); also: nearly all actives have a fitted effect of over 35% in size
Chain of Gonadotropin-releasing hormone receptor (Homo sapiens) (P30968 whole entry, looked up): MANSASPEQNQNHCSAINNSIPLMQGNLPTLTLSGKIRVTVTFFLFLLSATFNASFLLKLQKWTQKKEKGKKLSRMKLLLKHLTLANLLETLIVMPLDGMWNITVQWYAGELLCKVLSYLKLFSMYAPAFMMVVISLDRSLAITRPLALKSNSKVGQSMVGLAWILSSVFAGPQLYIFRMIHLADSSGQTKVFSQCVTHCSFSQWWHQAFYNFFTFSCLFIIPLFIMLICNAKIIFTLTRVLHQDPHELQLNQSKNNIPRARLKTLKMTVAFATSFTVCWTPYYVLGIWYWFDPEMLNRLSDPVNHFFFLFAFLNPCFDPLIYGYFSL
Outline: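 Cells: HEK293 stably expressing human GnRHR. Steps: overnight (18 h) culture, 1 h calcium dye loading at 37 C, compound addition, kinetic fluorescence read at 480/540 nm. Each compound tested at 15 concentrations in triplicate.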

[4] = target: KiSS-1 receptor (Homo sapiens) (UniProt Q969F8); test: Human kisspeptin (KISS1R) small molecule agonists, calcium flux assay in KISS1R-HEK293 cells (AID 1920064; active = well fitted curve in the direction sought with a large enough effect in the repeat runs; an effect the other way counts as inactive or inconclusive)
Chain of KiSS-1 receptor (Homo sapiens) (Q969F8 whole entry, looked up): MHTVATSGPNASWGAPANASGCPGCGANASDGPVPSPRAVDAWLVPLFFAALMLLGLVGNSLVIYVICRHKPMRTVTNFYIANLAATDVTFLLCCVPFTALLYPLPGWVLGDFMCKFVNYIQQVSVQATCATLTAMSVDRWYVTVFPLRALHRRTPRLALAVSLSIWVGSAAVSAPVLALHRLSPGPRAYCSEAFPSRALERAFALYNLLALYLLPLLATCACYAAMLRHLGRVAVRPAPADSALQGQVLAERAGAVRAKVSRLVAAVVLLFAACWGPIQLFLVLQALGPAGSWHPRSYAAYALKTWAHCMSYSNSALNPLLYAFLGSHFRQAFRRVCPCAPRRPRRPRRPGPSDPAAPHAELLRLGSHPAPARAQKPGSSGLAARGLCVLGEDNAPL
Outline: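 Cells plated and incubated 18 h; dye added, 1 h at 37 C; compounds in DMSO pinned in; signal read at 480/540 nm every second for 3 min. Each compound tested at 15 concentrations in triplicate.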

[5] = G protein-coupled receptor (GPCR) small molecule agonists, calcium flux assay: HEK293 wild type cell line counter screen (AID 1920065)
Outline: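 Counter-screen of the Tox21 10K library for non-specific calcium release: dye-loaded cells received compounds in DMSO and were monitored by kinetic fluorescence (480/540 nm, 3 min). Fifteen concentrations, run in triplicate.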

[6] = p53 small molecule agonists, cell-based qHTS assay with human liver microsomes (AID 1963577)
Outline: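 p53RE-bla reporter cells were pre-incubated 5 h at 37 C, then treated with compounds plus human liver microsomes (0.5 mg/mL final) and NADPH (0.5 mg/mL final) for 16 h at 37 C. Beta-lactamase activity was read by LiveBLAzer fluorescence after 2 h at room temperature.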

[7] = p53 small molecule agonists, cell-based qHTS assay with rat liver microsomes (AID 1963578)
Outline: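 p53RE-bla cells were exposed to compounds together with rat liver microsomes (0.5 mg/mL final) and NADPH (0.5 mg/mL final) for 16 h at 37 C, then read by LiveBLAzer beta-lactamase fluorescence after 2 h at room temperature.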

[8] = p53 small molecule agonists, cell-based qHTS assay with human liver microsomes: qHTS cell viability counter screen (AID 1963579); also: nearly all actives have a fitted effect of over 45% in size
Outline: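 p53RE-bla cells (4,000/well) were pre-incubated 5 h at 37 C, then given compounds in DMSO plus human liver microsomes (0.5 mg/mL final) and NADPH (0.5 mg/mL final) for 16 h at 37 C. Viability was read by CellTiter-Glo luminescence.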

[9] = p53 small molecule agonists, cell-based qHTS assay with rat liver microsomes: qHTS cell viability counter screen (AID 1963580); also: nearly all actives have a fitted effect of over 45% in size
Outline: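 Intracellular ATP, by CellTiter-Glo luminescence, defines viability. HCT-116 p53RE-bla cells, 4,000 per well, were compound-treated in the presence of rat liver microsomes and NADPH for 16 h at 37 C.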

[10] = p53 small molecule agonists, cell-based qHTS assay: qHTS cell viability counter screen (AID 1963581); also: nearly all actives have a fitted effect of over 45% in size
Outline: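 Cells: HCT-116 with p53 response element-driven beta-lactamase. Treatment: 16 h, 37 C, compounds in DMSO. Read: CellTiter-Glo luminescence after 30 min RT.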

[11] = p53 small molecule agonists, cell-based qHTS assay (AID 1963582; active = well fitted activation curve with a large enough effect in the signal ratio in the repeat runs, not every such curve was filed as active; the % refers to the signal ratio)
Outline: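 Quantitative HTS in p53RE-bla cells: after a 5 h settling period, compounds delivered in DMSO were left on cells for 16 h at 37 C, and reporter induction was measured as fluorescence following 2 h substrate loading.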

[12] = target: 5-hydroxytryptamine receptor 2A (Homo sapiens) (UniProt P28223); test: 5-hydroxytryptamine receptor 2A (HTR2A) small molecule antagonists, cell-based qHTS assay (AID 1963586); also: nearly all actives have a fitted effect of over 45% in size
Chain of 5-hydroxytryptamine receptor 2A (Homo sapiens) (P28223 whole entry, looked up): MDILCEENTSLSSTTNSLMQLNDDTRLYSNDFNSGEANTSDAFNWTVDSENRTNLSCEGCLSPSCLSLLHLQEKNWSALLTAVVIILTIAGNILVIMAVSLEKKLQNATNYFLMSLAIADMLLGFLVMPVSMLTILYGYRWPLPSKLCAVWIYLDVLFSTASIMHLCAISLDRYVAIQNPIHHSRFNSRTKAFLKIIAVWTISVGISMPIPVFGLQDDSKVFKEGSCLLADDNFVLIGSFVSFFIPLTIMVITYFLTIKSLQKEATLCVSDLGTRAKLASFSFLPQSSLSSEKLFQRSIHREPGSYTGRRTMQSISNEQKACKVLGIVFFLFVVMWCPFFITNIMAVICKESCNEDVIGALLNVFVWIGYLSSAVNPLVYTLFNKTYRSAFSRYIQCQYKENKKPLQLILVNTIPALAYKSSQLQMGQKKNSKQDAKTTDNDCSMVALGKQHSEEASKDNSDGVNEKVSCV
Outline: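 Antagonist-mode intracellular calcium assay: DOI (4 nM) added after 5 min compound pre-incubation at room temperature to dye-loaded HTR2A-CHO cells. Fluorescence followed for 3 min, sampled every second.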

[13] = target: 5-hydroxytryptamine receptor 2A (Homo sapiens) (UniProt P28223); test: 5-hydroxytryptamine receptor 2A (HTR2A) small molecule agonists, cell-based qHTS assay (AID 1963587); also: nearly all actives have a fitted effect of over 30% in size
Outline: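 Kinetic calcium-flux fluorescence (2 min, 1 sec intervals) after compound addition in agonist mode. HTR2A-CHO cells were cultured 18 h, then dye-loaded 1 h at 37 C.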

[14] = target: Muscarinic acetylcholine receptor M1 (Homo sapiens) (UniProt P11229); test: Cholinergic receptor muscarinic 1 (CHRM1) small molecule antagonists, cell-based qHTS assay (AID 1963588); also: nearly all actives have a fitted effect of over 40% in size
Chain of Muscarinic acetylcholine receptor M1 (Homo sapiens) (P11229 whole entry, looked up): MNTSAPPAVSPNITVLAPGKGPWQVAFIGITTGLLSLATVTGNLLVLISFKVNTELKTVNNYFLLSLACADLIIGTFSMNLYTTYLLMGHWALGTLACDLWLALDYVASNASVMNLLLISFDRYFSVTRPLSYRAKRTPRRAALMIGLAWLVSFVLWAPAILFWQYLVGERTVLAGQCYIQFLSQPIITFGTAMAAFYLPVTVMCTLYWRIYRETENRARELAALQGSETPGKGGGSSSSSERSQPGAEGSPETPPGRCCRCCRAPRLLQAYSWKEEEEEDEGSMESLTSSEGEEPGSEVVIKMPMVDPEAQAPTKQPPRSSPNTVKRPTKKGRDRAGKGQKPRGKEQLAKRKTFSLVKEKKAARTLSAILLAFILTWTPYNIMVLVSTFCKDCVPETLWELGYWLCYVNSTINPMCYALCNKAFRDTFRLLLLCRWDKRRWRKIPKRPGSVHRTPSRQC
Outline: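 CHRM1-CHO calcium-flux assay, antagonist mode. Cells were seeded 18 h, dye-loaded 1 h at 37 C and given compound for 5 min at RT, then acetylcholine was added at 50nM. FDSS fluorescence was read 3 min; 15 concentrations, three runs.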

[15] = target: Muscarinic acetylcholine receptor M1 (Homo sapiens) (UniProt P11229); test: Cholinergic receptor muscarinic 1 (CHRM1) small molecule agonists, cell-based qHTS assay (AID 1963589); also: nearly all actives have a fitted effect of over 35% in size
Outline: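 Agonist-mode qHTS in CHO cells stably carrying human muscarinic M1. Intracellular calcium is tracked by fluorescence every second after compound transfer; each compound runs at 15 concentrations in three independent runs.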

[16] = cAMP Responsive Elements (CRE) small molecule agonists, cell-based qHTS assay (AID 1963590)
Outline: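 Agonist mode qHTS in CRE-bla HEK 293T cells: compounds dosed from DMSO for 3 h at 37 C/5% CO2, followed by LiveBLAzer B/G FRET substrate for 2 h at room temperature.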

[17] = cAMP Responsive Elements (CRE) small molecule antagonists, cell-based qHTS assay (AID 1963591; active = well fitted inhibition curve with a large enough effect in the signal ratio in the repeat runs, not every such curve was filed as active; the % refers to the signal ratio)
Outline: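 Antagonist mode: test compounds are co-incubated with the adenylyl cyclase activator NKH477 (0.25 uM final) on CRE-bla HEK293T cells for 3 h at 37 °C, followed by LiveBLAzer substrate loading.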

[18] = target: Beta-2 adrenergic receptor (Homo sapiens) (UniProt P07550); test: Adrenergic beta2 receptor (ADRB2) small molecule antagonists, cell-based qHTS assay (AID 1963592); also: series mostly up to about 92 µM; nearly all actives have a fitted effect of over 50% in size
Chain of Beta-2 adrenergic receptor (Homo sapiens) (P07550 whole entry, looked up): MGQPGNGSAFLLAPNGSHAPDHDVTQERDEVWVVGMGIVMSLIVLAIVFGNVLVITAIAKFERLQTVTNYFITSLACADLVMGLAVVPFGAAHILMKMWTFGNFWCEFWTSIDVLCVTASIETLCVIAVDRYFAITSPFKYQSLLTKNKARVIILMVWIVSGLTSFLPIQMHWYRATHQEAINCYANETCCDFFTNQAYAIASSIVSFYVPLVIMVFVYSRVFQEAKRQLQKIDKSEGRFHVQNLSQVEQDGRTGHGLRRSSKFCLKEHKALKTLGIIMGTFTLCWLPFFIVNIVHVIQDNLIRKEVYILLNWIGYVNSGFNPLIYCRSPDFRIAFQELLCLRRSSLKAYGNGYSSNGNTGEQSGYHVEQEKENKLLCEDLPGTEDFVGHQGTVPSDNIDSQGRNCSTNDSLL
Outline: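 Cells (CHO, stable ADRB2 overexpression) incubated 18-20hr at 37C; compounds added from DMSO; agonist mix (1nM isoproterenol, 100uM IBMX, 25uM Ro-20-1724) added; 0.5hr RT; d2-cAMP and anti-cAMP-cryptate added; 1hr RT; 665/615 nm read.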

[19] = target: Beta-2 adrenergic receptor (Homo sapiens) (UniProt P07550); test: Adrenergic beta2 receptor (ADRB2) small molecule agonists, cell-based qHTS assay (AID 1963593);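 also: CHO cells stably overexpressing human ADRB2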
Outline: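 CHO cells stably over-expressing ADRB2 were plated overnight at 37C, then dosed with compounds plus a stimulation mix containing 100uM IBMX and 25uM Ro-20-1724 for 0.5hr at room temperature. cAMP was measured by HTRF competition, 1hr.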

[20] = target: D(2) dopamine receptor (Homo sapiens) (UniProt P14416); test: Dopamine D2 receptor (DRD2) small molecule agonists, cell-based qHTS assay (AID 1963594); also: nearly all actives have a fitted effect of over 35% in size
Chain of D(2) dopamine receptor (Homo sapiens) (P14416 whole entry, looked up): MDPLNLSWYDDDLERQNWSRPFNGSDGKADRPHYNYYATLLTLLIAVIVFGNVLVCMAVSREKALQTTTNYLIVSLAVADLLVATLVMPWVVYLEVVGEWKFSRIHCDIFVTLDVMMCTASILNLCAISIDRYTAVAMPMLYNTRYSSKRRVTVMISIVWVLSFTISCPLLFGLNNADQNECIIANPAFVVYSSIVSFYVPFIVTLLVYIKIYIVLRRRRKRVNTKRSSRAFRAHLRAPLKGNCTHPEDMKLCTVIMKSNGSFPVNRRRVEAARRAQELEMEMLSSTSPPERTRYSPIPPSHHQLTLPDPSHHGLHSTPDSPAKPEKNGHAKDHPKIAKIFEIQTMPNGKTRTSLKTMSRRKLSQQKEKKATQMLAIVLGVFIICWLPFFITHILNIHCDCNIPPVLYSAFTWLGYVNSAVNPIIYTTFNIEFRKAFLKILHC
Outline: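 cAMP accumulation in DRD2-HEK293 cells measured by HTRF after 1 h detection; compounds added 10 min before NKH477 (200nM […]) forskolin-analogue stimulation, 30 min at room temperature, with Ro20-1724 present at 0.1 mM final.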

Measured: Potency

C=C(C)C(=O)OCCC(F)(F)C(F)(F)C(F)(F)C(F)(F)C(F)(F)C(F)(F)F
inactive: all assays above

COC(=O)c1cc(Cl)c(NC(C)=O)cc1OC
inactive: all assays above

CC(CO)c1ccccc1 (stereo not drawn)
inactive: all assays above

CC(C)=O
inactive: all assays above

CC[N+](C)(C)c1cccc(O)c1
not listed: [20]
inactive: all other assays above

CCN(CC#N)c1cccc(C)c1
inactive: all assays above

O=S(=O)(O)C(F)(F)F
not listed: [20]
inactive: all other assays above
